Screening results from PubChem BioAssay.
USP28 inh – inhibitors of human USP28 deubiquitinase | purified USP28, Ub-rhodamine cleavage fluorescence, 30 min | actives 3% (n = 47,000) | AID 1645857, 2021 | inhibition, % at 25 µM
USP17 block – inhibitors of human USP17 deubiquitinase; Ubiquitin carboxyl-terminal hydrolase 17-like protein 5 (Homo sapiens), A8MUK1; purified USP17, Ub-rhodamine cleavage fluorescence, 3 h; inhibition, % at 50 µM; actives 6.5% (n = 47,000)
Target sequence (A8MUK1 whole entry, looked up): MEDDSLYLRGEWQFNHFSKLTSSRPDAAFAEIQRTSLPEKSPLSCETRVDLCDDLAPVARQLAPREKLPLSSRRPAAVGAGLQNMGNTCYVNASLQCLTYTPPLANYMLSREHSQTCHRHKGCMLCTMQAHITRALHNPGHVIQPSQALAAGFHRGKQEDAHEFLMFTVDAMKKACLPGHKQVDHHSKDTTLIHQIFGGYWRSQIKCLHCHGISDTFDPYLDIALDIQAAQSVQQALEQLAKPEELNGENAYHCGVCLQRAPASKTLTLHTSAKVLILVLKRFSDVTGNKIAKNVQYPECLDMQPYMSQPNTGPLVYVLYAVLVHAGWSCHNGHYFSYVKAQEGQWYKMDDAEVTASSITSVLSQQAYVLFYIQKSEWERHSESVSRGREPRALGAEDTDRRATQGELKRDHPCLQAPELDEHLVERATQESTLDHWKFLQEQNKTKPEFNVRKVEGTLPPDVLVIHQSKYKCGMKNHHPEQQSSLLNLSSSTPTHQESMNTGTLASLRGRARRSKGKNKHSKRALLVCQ
OTUD3 block – inhibitors of human OTUD3 deubiquitinase; actives 0.7% (n = 47,000); purified OTUD3, Ub-rhodamine fluorescence, 2 h; OTU domain-containing protein 3 (Homo sapiens), Q5T2D3; inhibition, % at 25 µM
USP30 block – inhibitors of human USP30 deubiquitinase; Ubiquitin carboxyl-terminal hydrolase 30 (Homo sapiens), Q70CQ3; purified USP30, Ub-rhodamine cleavage fluorescence; inhibition, % at 25 µM; actives 5.3% (n = 47,000); AID 1645860, 2021
Hits are given with their value; – = inactive; · = no result shown. Hits are enriched below; roughly 11% of the tested compounds scored in any of these assays. Rule as the data show it: active = inhibition above about 30%; inactive = the rest.

SMILES | USP28 inh | USP17 block | OTUD3 block | USP30 block
Cc1ccccc1-c1nc(CN(C)S(=O)(=O)c2ccccc2)c(C)o1 | – | – | – | 56
Cc1cccc(-n2ncc3c(N(CCO)CCO)ncnc32)c1 | – | – | – | 34
Cc1nc(CNC(=O)c2ccc(-c3noc(C4CC4)n3)cc2)no1 | – | – | – | –
COc1ccc(CNC(=O)C2CCCN(S(=O)(=O)Cc3ccccc3Cl)C2)cc1 (centres undefined) | – | – | – | –
Cc1ccccc1C(=O)Nc1ccc(NC(=O)CN2CCOCC2)cc1 | – | – | – | –
COc1ccc(NC(=O)COc2ccc3ccc(=O)oc3c2)cc1 | – | 56.9 | – | –
COC(=O)c1cc(NC(=O)Nc2ccccc2C(F)(F)F)ccc1N1CCOCC1 | – | – | – | –
Cc1ccc(-c2nc(-c3cccs3)cc(C(F)(F)F)c2C#N)cc1 | – | – | – | –
CCOc1ccccc1CN1CCC[C@@H](Cn2nnc(-c3ccncc3)n2)C1 | – | – | – | 32
O=C(Nc1ccccc1-c1nc(-c2ccccn2)no1)c1ccc(Cl)cc1 | – | 35 | – | –
Cc1cccc(NC(=O)c2ccc(N3CCCC3)nn2)c1 | – | – | – | 32
CCn1c(=O)n(CC(=O)c2ccc(F)cc2F)c2c(C(N)=O)nc(-c3ccco3)nc21 | – | – | – | –
COc1ccc(-c2nc(NC(=O)CCc3ccccc3)sc2C)cc1 | – | – | – | –
CCOc1ccc(-n2cc(C(=O)Nc3cnc4ccccc4c3)nn2)cc1 | – | 43 | – | –
Cn1nccc1C(=O)N1CC(C(=O)NC2CCCC2)C2(CCOCC2)C1 (centres undefined) | – | – | – | –
Cc1ccc(N2CC(C(=O)NCc3nnnn3-c3ccc(F)c(F)c3)CC2=O)cc1 (centres undefined) | – | – | – | –
O=c1c2c(-c3ccc(Cl)cc3)csc2ncn1CCc1ccccc1 | – | – | – | –
CN1CCC(N2CCCC(Cc3cc(C(N)=O)ncn3)CC2)CC1 (centres undefined) | – | – | – | –
COc1ccc(CCNCc2ccc(-c3cccc(C(=O)O)c3)o2)cc1OC | – | – | – | –
CCOc1ccc(NC(=O)CCn2c(-c3ccc(OC)cc3)cc(C(C)=O)c2C)cc1 | – | 70.3 | – | 80.1
O=C(NCCC1=CCCCC1)c1cnc(Nc2ccc(F)cc2)c2ccccc12 | – | – | – | –
CC(C)c1cc(NCc2ccccc2)n2nc(-c3cccnc3)nc2n1 | – | – | – | 55
CCn1c(Cn2cccn2)nc2cc(NC(=O)CC(C)C)ccc21 | – | – | – | –
COc1cc(C(=O)Oc2ccc3ccc(=O)oc3c2)cc(OC)c1OC | – | – | – | 45.0
CCC/C=C\C#CC/C=C\CCCCCCCC(=O)O | 69 | 63 | 58 | –
SMILES | USP28 inh | USP17 block | OTUD3 block | USP30 block
O=C(Nc1ccc(F)cc1)Nc1ccc2ccccc2n1 | – | – | – | 31
Cc1ccc(Sc2ccc(CN3CCN(C(c4ccccc4)c4ccccc4)CC3)cc2[N+](=O)[O-])cc1 | – | – | – | –
O=C(Nc1ccncc1)C1Cn2ccnc2C2(CCN(C(=O)Cc3ccccc3)CC2)O1 (centres undefined) | – | – | – | –
Cc1ccc(C)c(CN2C(=O)c3ccccc3S(=O)c3ccc(C(=O)N4CCN(c5ccccn5)CC4)cc32)c1 (centres undefined) | – | – | – | 38.9
Cc1ccc(C2=NC3(CCN(C(=O)c4cccc(F)c4)CC3)ON2)cc1 | – | – | – | –
CCOC(=O)c1ccc(OCc2nc(-c3ccc(OC)c(OC)c3)no2)cc1 | – | – | – | –
CCCc1noc(-c2ccnc(-n3ncc(C(=O)N4CCOCC4)c3C)c2)n1 | – | – | – | –
CC1CCc2c(sc3nc(SCC(=O)NCc4ccco4)[nH]c(=O)c23)C1 (centres undefined) | – | – | – | –
Cc1ccc(C(=O)[C@H]2C(/C=C/c3ccccc3)=NO[C@]23C(=O)Nc2ccccc23)cc1 | – | – | – | –
COC(=O)c1cc(NC(=O)Nc2ccc(OC(F)(F)F)cc2)ccc1N1CCOCC1 | 32 | – | – | –
COc1ccc(C(=O)Nc2ccccc2C(=O)NC(Cc2ccc(O)cc2)C(=O)NNC(=O)Cc2ccc(OC)c(OC)c2)cc1 (centres undefined) | – | 31.3 | – | 30.8
Cc1ccc(NC(=O)CC2Nc3ccccc3NC2=O)cc1[N+](=O)[O-] (centres undefined) | – | 41.0 | – | 48.8
c1ccc2c(-c3nnc(C4CC4)o3)nnc(NCCCN3CCCC3)c2c1 | – | 40 | – | –
Cc1cc2c(=O)n(Cc3ccco3)c(SCC(=O)Nc3ccccc3O)nc2s1 | – | – | – | –
CC12c3ccc4c(c3C(=O)c3occ(c31)C(=O)CC2O)CCC4=O (centres undefined) | 53.9 | – | – | –
CCNC(=O)O[C@H]1CN(C(=O)NCC)[C@H]2CC[C@@H](N3CCOCC3)[C@@H]1C2 | – | – | – | –
O=C(NCc1ccc(F)cc1)c1cc(OCc2ccccc2)nc2ccccc12 | – | – | – | 31
CC1(C2CCN(c3cccc(F)c3C#N)CC2)NC(=O)NC1=O (centres undefined) | – | – | – | 31.8
Cc1ccc(CNC(=O)c2cnn(-c3ccc([N+](=O)[O-])cc3)c2C2CCNCC2)cc1 | – | – | – | 44
Cc1nc(NCc2ccc(Cl)cc2)cc(-c2cncc(-c3cccs3)c2)n1 | – | 35 | – | –
Cn1ccc(-c2nc3ccccc3[nH]2)n1 | – | – | – | –
CCc1nc(SCC(=O)Nc2cc(OC)ccc2OC)c2oc3ccccc3c2n1 | – | – | – | –
COc1cc(Cl)ccc1Nc1ncc(C(=O)Nc2cc(OC)c(OC)c(OC)c2)c2ccccc12 | – | 93.8 | – | –
Cc1ccc(CNC(=O)Cn2c(-c3ccccc3)nc(C)cc2=O)cc1 | – | – | – | –
COCCN1C(=O)c2ccccc2C(C(=O)N2CCN(c3ccccc3F)CC2)C1c1cccs1 (centres undefined) | – | – | – | –
SMILES | USP28 inh | USP17 block | OTUD3 block | USP30 block
O=C(NCC1CCCCC1)C1CCN(c2cnc(N3CCCCC3)nc2)CC1 | – | – | – | –
CC(=O)N1Cc2ccccc2CC1C(=O)NC(c1ccccc1)c1ccccc1 (centres undefined) | – | – | – | –
O=C(Nc1nccn(-c2cccc(F)c2)c1=O)c1ccccn1 | 72 | 49 | – | 91
CCCCCC(=O)N1c2ccccc2NC2=C(C(=O)CC(c3ccc(C(C)(C)C)cc3)C2)C1c1ccncc1 (centres undefined) | – | 74 | – | –
Cc1ccc(Nc2nc(NCCc3ccccc3)nc3c2cnn3C)cc1 | – | 74 | – | –
CC(C)NC(=O)C1CCN(c2ccc(SCC(=O)Nc3ccccc3Cl)nn2)CC1 | – | – | – | 34
O=C(NCCC1=CCCCC1)c1ccc(N2C(=O)CCS2(=O)=O)cc1 | – | – | – | –
C[C@@]12CCN(C(=O)CCCc3ccccn3)[C@@H]1CCCCC(=O)N2Cc1ccc(F)cc1 | – | – | – | –
